These results are taken from PubChem BioAssay (NCATS).

The nature of experiment [1]: qHTS of pediatric cancer cell lines to identify multiple opportunities for drug repurposing: Primary screen for BT-12 cells (AID 1347101). Also: nearly all actives have a fitted effect of over 25% in size. Also: potency is read from the fitted curve at half-maximal effect. The gist of the method: (§1)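 Cells (500-1,000/well) rested 5 h, then received compounds for 48 h; metabolically active cells were measured by CellTiter-Glo luminescence. Final concentrations spanned up to 46 µM (MIPE, 11-point) or 0.59 nM-46 µM (NPC, 8-point) in primary screens, 11-point in follow-ups.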
(In general: In qHTS, concentration-response curves come from the screen itself.)

Experiment [2] can be described thus: qHTS of pediatric cancer cell lines to identify multiple opportunities for drug repurposing: Primary screen for Rh18 cells (AID 1347102). Also: nearly all actives have a fitted effect of over 65% in size. Also: potency is read from the fitted curve at half-maximal effect. The gist of the method:
as §1

The nature of experiment [3]: qHTS of pediatric cancer cell lines to identify multiple opportunities for drug repurposing: Primary screen for OHS-50 cells (AID 1347103). Also: nearly all actives have a fitted effect of over 40% in size. Also: potency is read from the fitted curve at half-maximal effect. The gist of the method: as §1
Experiment [4] is described as follows: qHTS of pediatric cancer cell lines to identify multiple opportunities for drug repurposing: Primary screen for RD cells (AID 1347104). Also: nearly all actives have a fitted effect of over 55% in size. Also: potency is read from the fitted curve at half-maximal effect. The gist of the method:
(§2)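 Following a 5-hour attachment period, cells at 500-1,000/well received compounds and were cultured for 48 hours. CellTiter-Glo was added and luminescence read to estimate viable, metabolically active cells.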

Experiment [5] in a line: qHTS of pediatric cancer cell lines to identify multiple opportunities for drug repurposing: Primary screen for MG 63 (6-TG R) cells (AID 1347105). Also: nearly all actives have a fitted effect of over 50% in size. Also: potency is read from the fitted curve at half-maximal effect. The gist of the method: as §2
The nature of experiment [6]: qHTS of pediatric cancer cell lines to identify multiple opportunities for drug repurposing: Primary screen for control Hh wild type fibroblast cells (AID 1347106).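 Also: series mostly up to about 46 µM; a drop in luminescence marks cytotoxicity and a rise apparent proliferation; nearly all actives have a fitted effect of over 55% in size.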 The gist of the method: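 Viability after 48 h compound treatment at 37C, 500-1,000 cells/well, read as ATP luminescence with CellTiter-Glo. Primary screens used 11-point (MIPE, 0.78 nM-46 µM) or 8-point (NPC, 0.59 nM-46 µM) final concentrations; follow-up screens used 11-point dilutions.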

Experiment [7] in a line: qHTS of pediatric cancer cell lines to identify multiple opportunities for drug repurposing: Primary screen for Rh30 cells (AID 1347107). Also: series mostly up to about 46 µM; nearly all actives have a fitted effect of over 75% in size. The method in brief: as §1
Experiment [8] is described as follows: qHTS of pediatric cancer cell lines to identify multiple opportunities for drug repurposing: Primary screen for Rh41 cells (AID 1347108).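 Also: series mostly up to about 46 µM; luminescence drop marks cytotoxic hits; nearly all actives have a fitted effect of over 70% in size.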 The gist of the method:
as §2

Results filed as inconclusive are left out. A number with no mark means an inactive call. Active and inactive are the calls of the source. Calls follow the shape of the dose curve; as a rule, active = well fitted curve in the direction sought with a large enough effect; inconclusive = small, poorly fitted or top-dose-only effect, or another doubt; inactive = no such curve, though single readings can be large; an effect the other way counts as inactive or inconclusive.

Turning to `Nc1nc2c(ncn2CCC(CO)CO)c(=O)[nH]1`, the Potency result in experiment [1], in experiment [2], in experiment [3], in experiment [4], in experiment [5] and in experiment [8] was “inactive” throughout. Besides, the outcome in experiment [6] and in experiment [7] was inactive.

`Nc1ccc(S(=O)(=O)Nc2nccs2)cc1`: the Potency result in experiment [1], in experiment [2], in experiment [3], in experiment [4], in experiment [5] and in experiment [8] was “inactive” each time. The call in experiment [6] and in experiment [7] was inactive.

As for `CC(=O)Oc1ccc(C2(c3ccc(OC(C)=O)cc3)C(=O)Nc3ccccc32)cc1`, the Potency entry in experiment [1], in experiment [2], in experiment [4] and in experiment [8] was “inactive” in each case. The figures for the Potency in experiment [3] and in experiment [5] were 1.1 µM (active) and 0.168 µM (active), respectively. For the same compound, the call in experiment [6] and in experiment [7] was inactive.

As for `O=c1cc[nH]c(=O)[nH]1`, the Potency result in experiment [1], in experiment [2], in experiment [3], in experiment [4], in experiment [5] and in experiment [8] was “inactive” each time. For the same compound, the result in experiment [6] and in experiment [7] was inactive.

On to `C=CCn1c(=O)n([C@@H]2O[C@H](CO)[C@@H](O)[C@H]2O)c2nc(N)[nH]c(=O)c21`, for which the Potency result in experiment [1], in experiment [2], in experiment [3], in experiment [4], in experiment [5] and in experiment [8] was “inactive” each time. Also, the compound was classed as inactive in experiment [6] and in experiment [7].

Take `CC/C=C(\C(=O)N[C@@H]1C(=O)N2C(C(=O)OCOC(=O)C(C)(C)C)=C(COC(N)=O)CS[C@H]12)c1csc(N)n1`: the Potency result in experiment [1], in experiment [2], in experiment [3], in experiment [4], in experiment [5] and in experiment [8] was “inactive” in each case. The compound was called inactive in experiment [6] and in experiment [7].

For the compound `CCOC(CN1CCN(CC(C)C(=O)c2ccccc2)CC1)c1ccccc1` (stereo not drawn), the Potency entry in experiment [1], in experiment [2], in experiment [3], in experiment [4], in experiment [5] and in experiment [8] was “inactive” in each case. In addition, the compound was called inactive in experiment [6] and in experiment [7].

Consider `CNC(=O)Oc1ccc2c(c1)[C@]1(C)CCN(C)[C@@H]1N2C`, for which the Potency entry in experiment [1], in experiment [2], in experiment [3], in experiment [4], in experiment [5] and in experiment [8] was “inactive” in each case. For the same compound, the compound was called inactive in experiment [6] and in experiment [7].

Turning to `O=C(O)CC(O)C(=O)O` (stereo not drawn), the Potency result in experiment [1], in experiment [2], in experiment [3], in experiment [4], in experiment [5] and in experiment [8] was “inactive” in each case. Also, the compound was classed as inactive in experiment [6] and in experiment [7].

For the compound `COc1ccc(Cl)cc1C(=O)NCCc1ccc(S(=O)(=O)NC(=O)NC2CCCCC2)cc1`, the Potency result in experiment [1], in experiment [2], in experiment [3], in experiment [4], in experiment [5] and in experiment [8] was “inactive” in each case. The compound was classed as inactive in experiment [6] and in experiment [7].

On to `COc1cc(C)c(Cc2cnc(N)nc2N)cc1OC`, for which the Potency result in experiment [1], in experiment [2], in experiment [3], in experiment [4], in experiment [5] and in experiment [8] was “inactive” throughout. Further, the compound was called inactive in experiment [6] and in experiment [7].

For the compound `CC(=O)Nc1ccc(/C=N/NC(N)=S)cc1`, the Potency result in experiment [1], in experiment [2], in experiment [3], in experiment [4], in experiment [5] and in experiment [8] was “inactive” throughout. Further, the compound was called inactive in experiment [6] and in experiment [7].

For the compound `O=C1OC(OC(=O)c2cccnc2Nc2cccc(C(F)(F)F)c2)c2ccccc21` (stereo not drawn), the Potency result in experiment [1], in experiment [2], in experiment [3], in experiment [4], in experiment [5] and in experiment [8] was “inactive” in each case. Further, the call in experiment [6] and in experiment [7] was inactive.

For `NS(=O)(=O)c1cc2c(cc1Cl)NC(CSCc1ccccc1)=NS2(=O)=O`, the Potency entry in experiment [1], in experiment [2], in experiment [3], in experiment [4], in experiment [5] and in experiment [8] was “inactive” throughout. Further, the call in experiment [6] and in experiment [7] was inactive.

Consider `CCCc1c(OCCCCc2nn[nH]n2)ccc(C(C)=O)c1O`, for which the Potency entry in experiment [1], in experiment [2], in experiment [3], in experiment [4], in experiment [5] and in experiment [8] was “inactive” throughout. For the same compound, the result in experiment [6] and in experiment [7] was inactive.

Turning to `CO/N=C(\C(=O)N[C@@H]1C(=O)N2C(C(=O)O)=C(CSc3nc(=O)c(O)nn3C)CS[C@H]12)c1csc(N)n1`, the Potency entry in experiment [1], in experiment [2], in experiment [3], in experiment [4], in experiment [5] and in experiment [8] was “inactive” throughout. The outcome in experiment [6] and in experiment [7] was inactive.

For the compound `CC[N+](CC)(CC)CCOc1ccc(/C=C/c2ccccc2)cc1`, the Potency is 3.47 µM (active) in experiment [1], 7.5 µM (active) in experiment [2], 3.47 µM (active) in experiment [3] and 15 µM (active) in experiment [4].

As for `CCCCCCCCCCCCOS(=O)(=O)O`, the Potency result in experiment [1], in experiment [2], in experiment [3], in experiment [4], in experiment [5] and in experiment [8] was “inactive” each time. In addition, the call in experiment [6] and in experiment [7] was inactive.

Consider `CN1CCC[C@@H]1Cc1c[nH]c2ccc(CCS(=O)(=O)c3ccccc3)cc12`, for which the Potency result in experiment [1], in experiment [2], in experiment [3], in experiment [4], in experiment [5] and in experiment [8] was “inactive” each time. Besides, the compound was classed as inactive in experiment [6] and in experiment [7].

Take `[O-][n+]1cccc(CO)c1`: the Potency result in experiment [1], in experiment [2], in experiment [3], in experiment [4], in experiment [5] and in experiment [8] was “inactive” throughout. For the same compound, the call in experiment [6] and in experiment [7] was inactive.

In the case of `C=Cc1c(C)c2cc3[nH]c(cc4nc(cc5nc(cc1[nH]2)C(C)=C5CCC(=O)O)C(CCC(=O)O)=C4C)c(C)c3C=C`, the Potency result in experiment [1], in experiment [2], in experiment [3], in experiment [4], in experiment [5] and in experiment [8] was “inactive” each time. In addition, the compound was called inactive in experiment [6] and in experiment [7].

`C[C@H](NC(CCc1ccccc1)C(=O)O)C(=O)N1CCC[C@H]1C(=O)O` (stereo partly drawn): the Potency entry in experiment [1], in experiment [2], in experiment [3], in experiment [4], in experiment [5] and in experiment [8] was “inactive” each time. Also, the call in experiment [6] and in experiment [7] was inactive.

Take `O=c1cc(CO)occ1O`: the Potency entry in experiment [1], in experiment [2], in experiment [3], in experiment [4], in experiment [5] and in experiment [8] was “inactive” each time. Moreover, the outcome in experiment [6] and in experiment [7] was inactive.

On to `CC(C)(C(=O)O)c1ccc(C(O)CCCN2CCC(C(O)(c3ccccc3)c3ccccc3)CC2)cc1` (stereo not drawn), for which the Potency result in experiment [1], in experiment [2], in experiment [3], in experiment [4], in experiment [5] and in experiment [8] was “inactive” in each case. In addition, the call in experiment [6] and in experiment [7] was inactive.
